# Screens as filed in PubChem.
# The list is not random: actives were taken first. Their share in the collection is about 0.74%.
# p97 ATPase inh – inhibitors of human p97 ATPase; 220,000 compounds, 0.42% hits; inhibition, % at 8 µM; AID 1481; recombinant p97 ATPase, Kinase-Glo ATP luminescence, 3 h; in the data active = inhibition above about 15%;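 also: 0% = DMSO vehicle and 100% = wells lacking enzyme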
# Target sequence (P55072 whole entry, looked up): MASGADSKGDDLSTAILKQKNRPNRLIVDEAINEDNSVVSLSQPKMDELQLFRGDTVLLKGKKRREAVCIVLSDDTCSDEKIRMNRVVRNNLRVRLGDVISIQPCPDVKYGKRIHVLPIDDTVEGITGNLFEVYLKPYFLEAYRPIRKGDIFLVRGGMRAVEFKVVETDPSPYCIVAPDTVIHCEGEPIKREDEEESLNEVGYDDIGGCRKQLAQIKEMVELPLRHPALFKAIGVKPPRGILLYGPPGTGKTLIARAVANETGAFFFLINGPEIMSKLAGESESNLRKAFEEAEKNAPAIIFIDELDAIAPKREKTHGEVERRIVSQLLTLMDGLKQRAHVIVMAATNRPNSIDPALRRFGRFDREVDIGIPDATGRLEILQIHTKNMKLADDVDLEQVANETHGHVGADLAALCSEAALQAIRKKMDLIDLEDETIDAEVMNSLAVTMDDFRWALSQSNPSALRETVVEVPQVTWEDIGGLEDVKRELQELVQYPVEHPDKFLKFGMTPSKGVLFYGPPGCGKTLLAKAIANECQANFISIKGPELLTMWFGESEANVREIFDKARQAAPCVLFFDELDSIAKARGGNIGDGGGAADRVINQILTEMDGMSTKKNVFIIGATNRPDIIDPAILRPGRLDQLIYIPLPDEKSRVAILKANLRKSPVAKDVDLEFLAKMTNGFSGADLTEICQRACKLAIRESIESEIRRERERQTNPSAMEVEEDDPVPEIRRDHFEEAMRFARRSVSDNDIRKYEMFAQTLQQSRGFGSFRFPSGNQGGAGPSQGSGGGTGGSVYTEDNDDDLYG
# Redox H2O2 prof – compounds producing H2O2 with reducing agent – biochemical, NIH compound library profiling, artefact control for MLSCN library redox annotation, primary screen; AID 878; activation, % at 10 µM; DTT-dependent redox cycling H2O2, phenol red/HRP absorbance; 100% = 100 µM peroxide control, 0% = buffer; 200,000 compounds, 0.03% hits;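 active = activation of at least 50% relative to the plate's high and low controls in the primary single-dose screen; inactive = activation below 50%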;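 also: compound incubated with DTT at 0.8 mM final as the reducing agent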
# HMGR II inh – E. faecalis class II HMG-CoA reductase inhibition. inhibition, % at 10 µM. purified E. faecalis HMGR, NADPH absorbance 340 nm kinetic. 190,000 compounds, 0.41% hits;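 active = inhibition above a set limit, the median over all tested compounds plus 3 SD, cut at about 9.5% in these data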;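 also: enzyme runs in reverse so mevalonate oxidation gives rising NADPH absorbance; 0% = complete reaction with DMSO and 100% = background rate lacking mevalonate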
# Furin inh – inhibitors of human furin; 220,000 compounds, 0.061% hits; purified furin, fluorogenic substrate cleavage; inhibition, % at 20 µM or 30 µM; P09958; in the data active = inhibition above about 25%
# pCIP destab – lowers stability of the mouse p/CIP coactivator protein; 290,000 compounds, 0.01% hits; Q05BA5; AID 1984; F442A p/CIP-EGFP cells, EGFP fluorescence, 16 h; decrease of EGFP signal, % at 10 µM;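 active = EGFP signal decrease of at least 30% at 10 µM or well 3 SD below plate mean, unless failing retest; inactive = the rest, including hits failing retest or dose response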
# Tb hexokinase – blocks Trypanosoma brucei hexokinase 1 activity; inhibition, % at 10 µM; 220,000 compounds, 0.11% hits; recombinant TbHK1, G6PDH-coupled NADH A340; AID 1430;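 active = inhibition of 50% or more in the single-dose primary screen; inactive = inhibition below 50%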
# p97 confirm – confirmation of human p97 ATPase inhibitors | shares compounds with p97 ATPase inh | 760 compounds, 44% hits | recombinant p97 ATPase, Kinase-Glo ATP luminescence | inhibition, % at 8 µM;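 active = percent inhibition of p97 ATPase above a set limit, the primary screen's mean plus 3 SD, cut at about 15% in these data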;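 also: 0% = DMSO wells and 100% = wells lacking p97 protein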
# An asterisk follows results filed as active; x = not tested or not shown.
SMILES,p97 ATPase inh,Redox H2O2 prof,HMGR II inh,Furin inh,pCIP destab,Tb hexokinase,p97 confirm
O=c1[nH]c(/C(Cl)=C/c2cc(Cl)ccc2O)nc2cc(Cl)ccc12,29.3*,0.3,-1.5,-3.9,4.1,8.7,42.0*
Cc1ccccc1-c1n[nH]c(=S)n1/N=C/C=C/c1ccco1,7.9,x,x,-1.7,-12.8,-72.8,x
CC/C(=C\C(=O)c1ccncc1)Nc1ccc(O)cc1,21.4*,5.7,-0.8,-9.9,-12.6,-36.9,8.2
C=CCNC(=S)NN=C1CCCCCCC1,4.0,-1.1,-8.1,-9.8,-8.8,-3.4,x
COc1cccc(OC)c1C1=NC(C)(C)CO1,-1.6,x,x,-19.0,-10.5,5.6,x
CCC(CC)c1nn2c(N)c(/C=C3\C(C)=Nc4ccccc43)c(=O)nc2s1,23.9*,x,x,-13.0,-10.5,-5.6,24.6*
CCOC(=O)c1cccc(NC(=O)Nc2ccc3c(c2)C(=O)OC3)c1,10.3,x,x,-16.7,-6.0,-15.8,x
Cc1ccc(CNC(=O)[C@@H](NC(=O)C2CCN(C(=O)[C@@H](N)CC(C)C)CC2)C(C)C)cc1,x,x,x,x,-14.5,x,x
Oc1ccccc1-c1nnc(SCCN2CCOCC2)n1Cc1ccccc1,15.3*,-0.3,-1.7,-2.5,7.2,0.1,4.5
Cc1ccc(NC(=O)CN2C(=O)N/C(=C/c3cc(C)n(-c4ccc(C(=O)O)cc4)c3C)C2=O)cc1,6.8,-1.1,-7.8,-12.2,7.0,-11.3,x
Cc1ccc(NC(=O)COC(=O)CCc2nc3ccccc3c(=O)[nH]2)cc1Cl,16.3*,-0.5,-2.4,-7.8,-7.9,5.8,1.4
Cn1cc(C(=O)c2ccc(Cl)cc2Cl)cc1C(=O)N/N=C(\N)COc1ccc(Cl)cc1,18.3*,x,x,-23.5,-1.8,-10.1,19.7*
S=c1[nH]nc(-c2ccc(Cl)cc2)n1/N=C/C=C/c1ccco1,15.9*,x,x,-11.6,-0.5,-63.8,7.4
O=c1[nH]c(/C(Cl)=C/c2c(F)cccc2Cl)nc2cc(Cl)ccc12,28.0*,-0.3,-1.9,14.0,-16.3,13.3,35.0*
COc1ccc(CCn2c3c(c(=O)[nH]c2=O)C(NC(=O)c2cccs2)(C(F)(F)F)C(=O)N3)cc1OC (stereo not drawn),27.3*,2.4,-0.5,-11.6,-4.9,-7.5,7.8
CCOC(=O)C1=C(C)OC2(O)c3ccccc3C(=O)C12O (stereo not drawn),16.9*,x,x,-10.9,-1.6,6.7,27.3*
Cc1ccc(S(=O)(=O)n2nc(OC(=O)c3ccccc3C)cc2N)cc1,x,x,x,x,-13.4,x,x
CCCCCCCCn1c(N2CCN(c3cccc(Cl)c3)CC2)nc2c1c(=O)[nH]c(=O)n2C,1.8,0.3,-6.8,-4.8,1.3,-0.8,x
N=c1c(C(=O)NCc2ccccc2)cc2c(=O)n3ccccc3nc2n1Cc1ccco1,22.8*,0.9,-0.1,-13.8,-8.3,-4.4,13.1
CCC(=O)Nc1c(S(=O)(=O)c2ccc(C)cc2)c2nc3ccccc3nc2n1C(C)c1ccccc1 (stereo not drawn),-6.3,0.0,-1.1,-9.5,-1.5,-10.5,x
COc1ccccc1C(=O)Oc1cc(N)n(S(=O)(=O)c2ccc(C)cc2)n1,28.9*,0.0,2.2,-15.4,4.9,-0.6,39.4*
O=C(Nc1cccc(C(F)(F)F)c1)c1cccc(NS(=O)(=O)c2ccc(O)c(C(=O)O)c2)c1,x,x,x,x,-13.8,x,x
COc1ccccc1C(=O)N/C(=C\c1ccc(Br)cc1)C(=O)NCCC(=O)O,16.3*,-0.3,-0.3,-27.3,-13.5,-4.5,2.0
Cc1ccc(S(=O)(=O)Nc2nc3c(s2)C(=O)CC(C)(C)C3)cc1,15.5*,-1.2,-7.1,-12.3,-6.2,-41.4,4.8
O=C1NNC(c2ccccc2)=N/C1=C\c1ccccc1Cl,17.5*,x,x,-21.8,-14.4,-13.1,18.3*
SMILES,p97 ATPase inh,Redox H2O2 prof,HMGR II inh,Furin inh,pCIP destab,Tb hexokinase,p97 confirm
Cc1ccccc1N(C)S(=O)(=O)c1nnc(NC(=O)c2ccco2)s1,x,x,x,x,-5.0,x,x
O=C1CCC(=O)N1c1nc2nc(-c3ccccc3)cc(=O)n2[nH]1,5.0,0.0,0.5,-24.4,7.1,-4.1,x
O=C(Nc1ccc(Br)c2ccccc12)c1ccc2ccccc2c1O,18.6*,x,x,-6.8,-2.4,-21.5,24.1*
Fc1cccc(-c2nnn3c2nc(Cl)c2ccccc23)c1,6.7,-0.2,2.1,-25.2,11.4,-4.4,x
O=C(CCn1c(=S)oc2ccccc21)NC1CCCCCC1,15.5*,x,x,-23.7,1.6,-6.0,8.7
COc1ccc(C(=O)OC(C)C(=O)Nc2cc(C(F)(F)F)ccc2Cl)c(OC)c1OC (stereo not drawn),-8.0,0.6,-3.9,-13.6,-6.2,-2.0,x
COC(=O)c1ccc(CN2CCN(C(C)C)C(CCO)C2)cc1 (stereo not drawn),5.0,-1.2,-5.8,-16.7,-1.6,3.1,x
